We go through 54 compounds from ChEMBL document CHEMBL4513216, “Probing the Open Global Health Chemical Diversity Library for Multistage-Active Starting Points for Next-Generation Antimalarials” (ACS Infect Dis, 2020).

Screen size: about 68,000 compounds; about 2,700 (4%) showed an effect of 50% or more. Only a selection was taken, and strong results are over-represented in it overall.

The assay deals with Plasmodium berghei. The assay can be described thus: Screen against P. berghei liver stage (PbLuc), transformed with Luciferase, at 2uM. It counts as functional, HepG2. As to conditions: tested at 2 uM.
For `CCc1nc(CN2CCCC(NCc3cnc(C)s3)C2)no1` (centres undefined), the INHIBITION is 77.57%.

With `Cc1nc(C)c2c(n1)CCN(C(=O)C1(C#N)CC1)CC2`, the INHIBITION was determined as 89.37%.

On to `CC(c1ccc(C(=O)NCCc2nc(N)cc(O)n2)o1)N1CCCCC1` (centres undefined), for which the INHIBITION was -24.78%.

For the compound `CC(C)c1nc(C2CCCN(C(=O)CCCn3cncn3)C2)no1` (centres undefined), the INHIBITION is listed as -45.72%.

As to `CCNC(=O)NC(=O)CN1CCOC(c2ccc(Br)cc2)C1` (centres undefined), the INHIBITION is reported as 59.94%.

Consider `CC(C)c1nc(CN2CCCC(Cn3cncn3)C2)cs1` (centres undefined), for which the INHIBITION is 5.52%.

Turning to `CC=C(C)C(=O)NS(=O)(=O)c1ccc(C(F)(F)F)cn1`, the INHIBITION came to -31.15%.

For the compound `COCC(O)CN(C)c1cc(C(F)(F)F)nc(-c2cccnc2)n1` (centres undefined), the INHIBITION is reported as -2.47%.

For `Cn1c2ncccc2c(=O)n1CC(=O)NCCc1c(F)cccc1F`, the INHIBITION was -0.83%.

Consider `CCC(Cn1ccc2[nH]c(=O)c(C#N)cc2c1=O)OC` (centres undefined), for which the INHIBITION is 0.03%.

Take `CCC[C@@H]1CN(Cc2cc3c(cc2OC)OCO3)C[C@H]1C(=O)O`: the INHIBITION stood at -23.34%.

Regarding `Cc1oc(C(=O)O)cc1S(=O)(=O)Nc1ccc(Cl)c(Cl)c1`, the INHIBITION is 16.79%.

For `CC(C)Oc1ncnc2c1CCN(c1cc(C(F)(F)F)ncn1)CC2`, the INHIBITION is 20.86%.

With `O=C(Nc1cc(F)ccc1OCC1CCCO1)N1CCCC1` (centres undefined), the INHIBITION was -5.1%.

With `COC(=O)C1CCCN1C(=O)c1ccc(Cl)cc1F` (centres undefined), the INHIBITION is given as -8.14%.

Consider `CNC(=O)C(C)(C)N1CCC[C@H]1C(=O)NC1CC1`, for which the INHIBITION is given as 24.91%.

Regarding `CC(C)c1noc(CS(=O)(=O)CC(=O)NCCOc2ccccc2)n1`, the INHIBITION is -38.35%.

On to `COc1cc(N2CCOC(c3ccc(F)cc3)C2)ncn1` (centres undefined), for which the INHIBITION is 19.27%.

Take `Cc1ccc(C(=O)N(C)CCOc2ccccc2F)c(=O)[nH]1`: the INHIBITION was 54.62%.

Take `Cc1cn[nH]c1C1COCCN1C(=O)c1ccc2c(c1)CCCC2` (centres undefined): the INHIBITION came to 72.17%.

On to `Cc1ccccc1OCCC(=O)N1CCCC(n2cncn2)C1` (centres undefined), for which the INHIBITION was determined as 2.08%.

As to `Cc1ccc(Nc2nccc(C3CN(CC(N)=O)C3)n2)nc1`, the INHIBITION was 9.79%.

Take `c1c(CN2CCCCC2)nc2n1CCN(CC1CC1)C2`: the INHIBITION is recorded as 7.13%.

Regarding `CS(=O)(=O)NCc1cnc2n1CCN(Cc1cccnc1)CC2`, the INHIBITION is recorded as 8.36%.

Consider `CCc1ccc(C(=O)N2CCN(CC(C)O)CC2)o1` (centres undefined), for which the INHIBITION is recorded as 54.85%.

As to `CC(C)NC(=O)N1CCC2(CC(=O)N(c3cccc(C#N)c3)C2)C1` (centres undefined), the INHIBITION was found to be -8.23%.

Take `Cc1nc(O)c2c(n1)CCN(Cc1cc(C)sc1C)CC2`: the INHIBITION was -0.21%.

In the case of `CCn1nc(C)cc1C(=O)N1C[C@@H](CN(C)C)[C@@H](CO)C1`, the INHIBITION worked out at 31.31%.

On to `COc1nc2ccn(CCc3cnccn3)c(=O)c2cc1C#N`, for which the INHIBITION was -32.52%.

Consider `Cc1cc(=O)[nH]c(NCCNC(=O)c2ccccc2N2CCCC2)n1`, for which the INHIBITION was determined as 41.14%.

Regarding `CN(C)C(=O)c1cc2c(s1)CCN(C(=O)CCCN1CCCCC1)C2`, the INHIBITION is 17.2%.

For the compound `CCc1nc(C)c(-c2nccn2CC2CCCCO2)[nH]1` (centres undefined), the INHIBITION came out at 54.75%.

As to `Cc1cnn(CC2CCCCN2C(=O)c2c(C)noc2C)c1` (centres undefined), the INHIBITION is listed as -13.24%.

Take `CCc1c(C)nc2cc(C3CCN(Cc4cccc(F)c4)C3)nn2c1O` (centres undefined): the INHIBITION is given as 65.74%.

With `O=C(NCCNc1ncccn1)NCc1cccc(OC(F)F)c1`, the INHIBITION worked out at -35.22%.

With `CN(C)c1cc2c(nn1)CCN(C(=O)c1cc3c(s1)CCOC3)C2`, the INHIBITION is on record as 56.05%.

For the compound `O=C(c1cn(-c2ccccc2)nn1)N1CCCC(n2cccn2)C1` (centres undefined), the INHIBITION was -3.05%.

Regarding `Cn1cc(N2CCC3(CCCN(Cc4ccc(F)cc4)C3)C2=O)cn1` (centres undefined), the INHIBITION is 51.26%.

As to `CC(C)Nc1ncnc2c1CCN(C(=O)Cc1ccccn1)CC2`, the INHIBITION is given as 14.23%.

As for `Cc1ccccc1C(=O)N1CCC2(CC1)CC(c1cnn(C)c1)CO2` (centres undefined), the INHIBITION turned out to be 42.27%.

In the case of `COc1ccc(CN2CCn3cc(CN4CCCCC4)nc3C2)cc1`, the INHIBITION was -5.87%.

For the compound `O=C(c1cc(-c2ccc(O)cc2)n[nH]1)N1CCCC1c1cccnc1` (centres undefined), the INHIBITION is 35.01%.

On to `COc1cc(N2C[C@@H]3COC[C@]3(COc3cccnc3)C2)ncn1`, for which the INHIBITION was found to be -38.72%.

Consider `O=C(Cc1cnccn1)N1C[C@@H]2CC[C@H]1CN(Cc1cscn1)C2`, for which the INHIBITION is given as -41.49%.

With `Cc1noc(C)c1C(=O)NCC(C)N(C)C` (centres undefined), the INHIBITION amounted to 8.37%.

For the compound `OC(COCc1ccccc1)CSc1nnc2ccccn12` (centres undefined), the INHIBITION was 2.9%.

`CCS(=O)(=O)N1C[C@@H](Oc2ccccn2)[C@H]2OCCC[C@H]21`: the INHIBITION was determined as 13.38%.

In the case of `Cc1cncc(C(=O)N2CCN(c3cnn(C)c(=O)c3)CC2)c1`, the INHIBITION stood at 41.05%.

With `Cc1ccccc1OCC(=O)N1CCN(C2CCOC2=O)CC1` (centres undefined), the INHIBITION was found to be -42.29%.

With `CNc1cc(C2CCCN2C(=O)CCc2ccccc2F)ccn1` (centres undefined), the INHIBITION is listed as -34.8%.

On to `Cc1cccc2c1OCCCC2NCc1nccn1Cc1ccccc1` (centres undefined), for which the INHIBITION is on record as 21.72%.

Take `CCN(C(=O)CN(CC(N)=O)C(C)C)C1=CCCC1`: the INHIBITION worked out at 25.21%.

For the compound `Cc1ccc(C(=O)N2CC[C@H]3[C@H]2CCN3CC2CCOCC2)cc1F`, the INHIBITION stood at -4.54%.

As to `Cc1cc(CN2CC[C@H]3C[C@H](c4nc(C5CC5)cs4)O[C@@H]3C2)no1`, the INHIBITION was found to be 35.84%.
